The campaign covered roughly 1,600 compounds. About 1,100 (69%) were called active. So high a share suggests a set chosen from earlier hits. These entries were drawn from the full list. Values without a mark were called inactive. No stated cut-off is given here; in the data, active means inhibition above about 50%; inactive means the rest.

The assay deals with Phospholipase A2 (Homo sapiens) (UniProt P04054). In words: human phospholipase A2 activity blockers – biochemical, single concentration, uHTS hits, counter-screen for ATG4B inhibitor project (AID 588402). The note with it: purified PLA2, NBD-C6-HPC fluorescence, 45 min; at 8.33 µM; hits give high values.
Phospholipase A2 (Homo sapiens), sequence (P04054 whole entry, looked up): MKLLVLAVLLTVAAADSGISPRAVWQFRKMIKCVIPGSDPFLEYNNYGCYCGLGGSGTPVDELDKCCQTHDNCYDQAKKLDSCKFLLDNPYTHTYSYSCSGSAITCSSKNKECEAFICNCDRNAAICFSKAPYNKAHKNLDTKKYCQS
Take `CC1=C/C(=N\S(=O)(=O)c2ccccc2)C(C(C)C)=CC1=O`: the inhibition was 84.4% (active).

Consider `CC(C)(C)c1ccc(OC2=CS(=O)(=O)c3ccccc32)cc1`, for which the inhibition is 55.9% (active).

With `CCOc1ccc2c(c1)C(c1ccc(C)cc1)=NNC(c1ccc(C)cc1)=N2`, the inhibition is 74.7% (active).

With `O=C(N/N=C/c1coc2ccccc2c1=O)c1cc2ccccc2o1`, the inhibition is 55.8% (active).

On to `O=C(Nc1nnc(SCc2ccccc2Cl)s1)c1cccc([N+](=O)[O-])c1`, for which the inhibition was 57.6% (active).

As to `Fc1ccc2[nH]c3c(N4CCN(Cc5ccc6c(c5)OCO6)CC4)ncnc3c2c1`, the inhibition was 48.4%.

Consider `Cc1ccc(Oc2cc(NC(=O)CCCn3nc(C)c([N+](=O)[O-])c3C)cc([N+](=O)[O-])c2)cc1`, for which the inhibition was 63% (active).

Consider `O=C1Nc2cc(Cl)c(Cl)cc2N(O)N1c1cc(Cl)cc(Cl)c1`, for which the inhibition is 39.8%.

On to `Cc1cccc(C2c3[nH]c4ccccc4c3CCN2C(=O)c2cc(-c3cccn3C)n[nH]2)n1` (stereo unspecified), for which the inhibition was 75.6% (active).

With `Cc1ccc(CSc2nc(-c3ccccc3)c(C#N)c(=O)[nH]2)cc1`, the inhibition is 32.1%.

Take `Oc1c(Cl)cc(Cl)c(Cl)c1Cc1c(O)c(Cl)cc(Cl)c1Cl`: the inhibition is 82.7% (active).

With `CN(Cc1c(F)cccc1Cl)S(=O)(=O)c1cccs1`, the inhibition is 58.8% (active).

For `O=C(COC(=O)c1cc2c(s1)CCCC2)NCc1ccccc1Cl`, the inhibition is 59.3% (active).

On to `Cc1ccc(-c2cc(C(=O)N3CCc4ccccc4C3)no2)cc1`, for which the inhibition was 43.8%.

Take `O=C(O)CCn1cc(/C=C/C(=O)c2ccc(Cl)cc2)c(-c2cccc(Br)c2)n1`: the inhibition was 43.2%.

Take `COC(=O)c1c(NC(=O)C2CC(C)=C(C)CC2C(=O)O)sc2c1CCCCC2` (stereo unspecified): the inhibition was 68% (active).

As to `Cc1cccc(NC(=S)Nc2ccc(Cl)c(Cl)c2)c1`, the inhibition was 60.1% (active).

Take `COc1ccc(Br)cc1C(=O)NC(=S)Nc1cc(-c2nc3ccccc3[nH]2)ccc1C`: the inhibition is 74.1% (active).

As to `Cc1cccc(NC(=S)NCCc2ccc(Cl)cc2)c1C`, the inhibition was 57.9% (active).

Consider `COc1ccc(/C=C2/CCCc3ccccc3C2=O)cc1`, for which the inhibition was 53.3% (active).

Consider `Cc1nn(-c2ccccc2)c(C)c1/C=N/NC(=O)CSc1nc2ccccc2c(=O)n1-c1ccccc1`, for which the inhibition is 31.8%.

Regarding `CCc1nc(N2CCN(C(C)=O)CC2)c2c3c(sc2n1)CCCC3`, the inhibition was 52.4% (active).

As to `COc1ccc(NC(=O)COc2ccc(C(=O)c3ccc(F)cc3)cc2)cc1S(N)(=O)=O`, the inhibition was -4.37%.

As for `O=C(COC(=O)/C(=C/c1cccs1)c1cccs1)NCc1ccccc1Cl`, the inhibition was 68.2% (active).

Take `CCOC(=O)c1c(C)[nH]c2c1-c1ccccc1C(=O)C2=O`: the inhibition was -20.8%.

Regarding `Cc1ccc(Nc2cc(=O)n(C3CCCCC3)c(=O)[nH]2)cc1C`, the inhibition is 2.78%.

Consider `O=C(Nc1cccc(F)c1)NC1CCCc2ccccc21` (stereo unspecified), for which the inhibition is 71.2% (active).

Take `Cc1cccc(C)c1N1CCN(S(=O)(=O)N2CCCCC2)CC1`: the inhibition was 54.3% (active).

For the compound `CC(C)c1ccc2c(c1)c(SC(C)(C)C)c(CC(C)(C)C(=O)O)n2Cc1ccc(Cl)cc1`, the inhibition is 57.7% (active).

Take `CCc1ccc2c(c1)C(c1ccc([N+](=O)[O-])cc1)=NNC(c1ccccc1)=N2`: the inhibition was 24.1%.

Consider `COc1ccc2c(c1)CCc1c(C(=O)N3CCc4ccccc4C3)noc1-2`, for which the inhibition was 47.9%.

As to `Clc1ccccc1CSc1nnc(-c2ccco2)c(-c2ccco2)n1`, the inhibition was 34.9%.

For `O=C(O)C(c1ccccc1)N1C(=O)/C(=C\c2ccc(-c3cccc(Cl)c3)o2)SC1=S` (stereo unspecified), the inhibition is 45%.

For `FC(F)(F)c1cccc(NC(=S)Nc2cccc(Cl)c2)c1`, the inhibition was 70.8% (active).

Consider `Cc1c(Cl)c([N+](=O)[O-])nn1CCCC(=O)Nc1cc(Cl)ccc1Cl`, for which the inhibition is 69.4% (active).

As for `Cc1ccc(N=C2NC(=O)/C(=C/C=C/c3ccco3)S2)cc1C`, the inhibition was 36.4%.

Consider `Cc1ccc(-n2c(SCC(=O)N/N=C/C=C/c3ccccc3[N+](=O)[O-])nc3ccccc3c2=O)cc1`, for which the inhibition was 40.7%.

For the compound `Cc1nc(SCC(=O)N2CCc3ccccc3C2)c2c(C)c(C)sc2n1`, the inhibition was 76.5% (active).

As for `Cc1c(Cl)cccc1NC(=O)Nc1ccc(C(=O)N2CCCC2)cc1`, the inhibition was 56.6% (active).

Consider `Cc1ccc(CNC(=O)c2ccccc2CCc2ccccc2)cc1`, for which the inhibition was 45.9%.

`COc1ccc(/C=C2\CCc3ccccc3C2=O)c(OC)c1OC`: the inhibition is 23.1%.

Turning to `O=C1C(=O)N(CC2COc3ccccc3O2)c2ccccc21` (stereo unspecified), the inhibition was 78.5% (active).

Regarding `CC1CCN(C(=O)c2ccc(CSc3ccc(Cl)cc3)cc2)CC1`, the inhibition was 58.1% (active).

Turning to `Fc1cccc(Cl)c1CSc1ccc(-c2ccco2)nn1`, the inhibition is 49.5%.

Consider `COc1ccc(/C=C2/SC(=O)N(CCCCCC(=O)Nc3ccccc3C(=O)O)C2=S)cc1`, for which the inhibition was 24.3%.

Consider `CCCc1nc2c(c(=O)c3ccccc3n2C)c(=O)n1C1CCCCCC1`, for which the inhibition was -14.6%.

For `CN(C)Cc1ccc(F)cc1Sc1cc(Cl)ccc1Cl`, the inhibition is 42.7%.

Turning to `CCCc1[nH]nc2c1C(c1ccc(OC(=O)c3ccco3)cc1)C(C#N)=C(N)O2` (stereo unspecified), the inhibition was 67.4% (active).

Take `Cc1ccc(NC(=O)CC2S/C(=N/N=C3\CCCc4ccccc43)NC2=O)cc1` (stereo unspecified): the inhibition is 60% (active).

Turning to `COC(=O)c1c(NC(=O)COC(=O)[C@@H](NS(=O)(=O)c2ccccc2)C(C)C)sc2c1CCC2`, the inhibition was 81.7% (active).

For the compound `O=C(NCc1ccccc1)[C@H]1C[C@@H]1[C@H](NP(=O)(c1ccccc1)c1ccccc1)c1ccccc1`, the inhibition was 79% (active).

Turning to `COc1ccc(C)cc1S(=O)(=O)N(CC(=O)Nc1cccc([N+](=O)[O-])c1)c1ccc(C)cc1`, the inhibition is 86.6% (active).

Turning to `COc1cccc(CNc2nc(C(F)(F)F)nc3ccccc23)c1`, the inhibition was 63.6% (active).

In the case of `NC(=O)Cc1ccc2sc(-c3ccccc3)nc2c1`, the inhibition was 79.7% (active).

Regarding `CCN1CCN(c2c(Cl)cccc2NC(=O)c2ccc(Br)o2)CC1`, the inhibition was 61.6% (active).

Regarding `COc1cccc(/C=N/Nc2ccc(S(=O)(=O)Nc3ccccc3C(=O)O)cc2[N+](=O)[O-])c1O`, the inhibition is 56.1% (active).

For `CCCC1=Nc2cc(C(=O)NCc3ccco3)ccc2Sc2ccccc21`, the inhibition was 46.3%.

Regarding `CC1(OC(=O)C2CCCC2)C(=O)C=C2C=C(c3ccc(C#N)cc3)OC=C2C1=O` (stereo unspecified), the inhibition is 66.5% (active).

As to `CCc1cccc(C)c1N1C(=O)CN(Cc2ccccc2)C1=S`, the inhibition is 92.4% (active).

As for `Cc1c(Cl)cccc1NC(=S)NCc1ccc2c(c1)OCO2`, the inhibition was 62.1% (active).

Regarding `O=C(CSc1nc(-c2ccccc2)cs1)Nc1cccc([N+](=O)[O-])c1`, the inhibition was 16.5%.

`CCc1ccccc1NC(=O)/C(=C/c1ccccc1)c1ccccc1`: the inhibition is 61.7% (active).

Consider `Cc1nc2ccccc2c(-c2ccccc2)c1C(=O)c1ccccc1`, for which the inhibition was 81.3% (active).

On to `OC(CNCc1ccc(Cl)c(Cl)c1)c1ccccc1` (stereo unspecified), for which the inhibition was 38.9%.

Turning to `FC(F)(F)Oc1ccc(NC(=S)NCc2ccccc2)cc1`, the inhibition was 47.2%.

As for `c1ccc(C2=Nc3cccc4cccc(c34)N2)cc1`, the inhibition is 58.5% (active).

For `CCOc1ccc(-n2c(SC(C)C(=O)OC)nc3c(c2=O)SCC3)cc1` (stereo unspecified), the inhibition is 56.4% (active).

For `Cc1ccc(S(=O)(=O)N(CC(=O)Nc2cccc([N+](=O)[O-])c2)Cc2ccc(Cl)cc2)cc1`, the inhibition was 80.7% (active).

For the compound `CC(C)(C)C1CCc2c(sc3nc(SCC(N)=O)nc(N)c23)C1` (stereo unspecified), the inhibition was 47.6%.

With `COC(=O)N/N=C/c1cn(CCCOc2ccc(C)cc2)c2ccccc12`, the inhibition is 43%.

`CCCOc1ccc2c3c(c(=O)oc2c1OCCC)CCC3`: the inhibition was 40.9%.

Consider `O=C(/C=C/c1ccc(Cl)cc1)N1CCN(c2ccccc2[N+](=O)[O-])CC1`, for which the inhibition was 53% (active).

`Cc1ccc(C2=Nc3c(ccc4ccccc34)C(c3ccncc3)=NN2)cc1`: the inhibition is 68.7% (active).

Consider `S=C(NCCc1ccccc1)NCc1ccccc1Cl`, for which the inhibition was 54.4% (active).

As to `CC(=O)c1c(C)n(-c2ccc(N(C)C)cc2)c2ccc(OCC(N)=O)cc12`, the inhibition was 82.6% (active).

As for `NC(=O)c1sc2nc3c(c(-c4ccccc4)c2c1N)CCC3`, the inhibition is 46.6%.

For `Cc1cccc(C)c1-n1c(C)cc(/C=C2\C(=O)NN(c3ccccc3)C2=O)c1C`, the inhibition was 63.7% (active).

On to `CCOC(=O)C(C)Sc1nc2ccccc2c(=O)n1CC1CCCCC1` (stereo unspecified), for which the inhibition is 44.5%.

`O=C1c2ccccc2C(=O)N1Cc1cc(-c2ccccc2Cl)no1`: the inhibition was 64.2% (active).

For the compound `CC(=O)Nc1ccc(C(=O)Nc2nc(-c3cc(C)n(Cc4ccccc4)c3C)cs2)cc1`, the inhibition was 38.2%.

On to `Cc1c(NC(=S)NCc2ccc(F)cc2)cccc1[N+](=O)[O-]`, for which the inhibition was 70.7% (active).

Consider `O=c1c2sccc2nc(SCc2cc(=O)n3ccccc3n2)n1-c1ccc(Br)cc1`, for which the inhibition is 51.5% (active).

With `NC(=O)Cc1ccc2c(c1)[nH]c1ccccc12`, the inhibition is 51% (active).

Regarding `COc1cccc(NC(=O)NCc2ccc(F)cc2)c1`, the inhibition is 52.3% (active).

As to `O=C(C(=O)N1CCc2ccccc2C1)c1c[nH]c2ccccc12`, the inhibition is 71% (active).

As to `Cc1c(Cl)c([N+](=O)[O-])nn1Cc1ccc(C(=O)N/N=C\c2cc(Cl)ccc2O)o1`, the inhibition is 72.6% (active).

In the case of `Cc1cccc(C)c1N1C(=O)CN(Cc2ccccc2)C1=S`, the inhibition is 90.3% (active).

For `O=C1N=C(N2CCc3ccccc3C2)S/C1=C\c1ccc(O)cc1`, the inhibition is 23.3%.

In the case of `O=C(N[C@@H](Cc1c[nH]c2ccccc12)C(=O)O)OCC1c2ccccc2-c2ccccc21`, the inhibition was 72.1% (active).

Turning to `CC(C)c1nc(SCC(=O)Nc2cccc(C(=O)O)c2)c2c3c(sc2n1)CCCC3`, the inhibition was 70.6% (active).

Consider `COc1cnc(-c2ccccn2)nc1Oc1ccc(C(C)(C)C)cc1`, for which the inhibition was 67.2% (active).

Consider `COc1cccc(Cn2cc(/C=N/NC(=O)c3cc(O)cc(O)c3)c3ccccc32)c1`, for which the inhibition is 76.6% (active).

With `Cc1ncc(CC(=O)n2cc(C(=O)c3cc(Cl)ccc3O)cn2)s1`, the inhibition is 84.3% (active).

With `CCOC(=O)N/N=C/c1cn(Cc2ccccc2Cl)c2ccccc12`, the inhibition is 48.2%.

As to `CCOC(=O)c1c(-c2ccccc2)oc2cc(Br)c(O)c(C=O)c12`, the inhibition is 40.9%.

In the case of `Cc1ccc(Nc2ccc(C(N)=O)cc2[N+](=O)[O-])cc1`, the inhibition is 59.4% (active).

The values are drawn from PubChem BioAssay AID588402 (Sanford-Burnham Center for Chemical Genomics, 2011).
